Reference: PubChem BioAssay (NCATS)
Records with an inconclusive call do not appear. A call without a number means that no potency is given here. Calls of active or inactive are those of the source. The call rests on the fitted dose curve; in most records, active means well fitted curve in the direction sought with a large enough effect; inconclusive means small, poorly fitted or top-dose-only effect, or another doubt; inactive means no such curve, though single readings can be large; an effect the other way counts as inactive or inconclusive.

How the values were obtained:
HACAT = assay: qHTS assay to identify novel small-molecules to repurpose for Merkel cell carcinoma treatment (AID 1296009); conditions: MCC and control cell lines, CellTiter-Glo viability, 72 h; at 44.8 µM (top of the series) unless noted; further: nearly all actives have a fitted effect of over 60% in size; further: potency means the concentration at half of the fitted maximal effect
Method in brief: (§1)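 Cells were incubated with compound for 72 hr at 37 degree celsius before CellTiter-Glo addition. Luminescence was normalized with no-cell wells as full cytotoxicity and DMSO as baseline.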

HEK293T [1] = assay: as above; conditions: MCC and control cell lines, CellTiter-Glo viability, 72 h; at 44.8 µM (top of the series) unless noted
Method in brief: as §1

MCC-13 = assay: as above; conditions: MCC and control cell lines, CellTiter-Glo viability, 72 h; series mostly up to 46 µM
Method in brief: as §1

MCC-26 = assay: as above; conditions: MCC and control cell lines, CellTiter-Glo viability, 72 h; series mostly up to 46 µM
Method in brief: as §1

MKL-1 = assay: as above; conditions: MCC and control cell lines, CellTiter-Glo viability, 72 h; series mostly up to 46 µM
Method in brief: as §1

MKL-2 = assay: as above; conditions: MCC and control cell lines, CellTiter-Glo viability, 72 h; series mostly up to 46 µM
Method in brief: as §1

UISO = assay: as above; conditions: MCC and control cell lines, CellTiter-Glo viability, 72 h; series mostly up to 46 µM
Method in brief: as §1

WaGa = assay: as above; conditions: MCC and control cell lines, CellTiter-Glo viability, 72 h; series mostly up to 46 µM
Method in brief: as §1

C33A = assay: Primary qHTS to identify gynecologic anti-cancer compounds using libraries of approved drugs and bioactive compounds (AID 1345084); conditions: Gynecologic cancer cell panel viability, ATPlite luminescence, 48 h; series mostly up to 57.5 µM; further: nearly all actives have a fitted effect of over 55% in size
Method in brief: (§2)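 Cell viability after 48 h drug treatment, ATPlite luminescence readout; five doses.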

CAOV3 = assay: as above; conditions: Gynecologic cancer cell panel viability, ATPlite luminescence, 48 h; series mostly up to 57.5 µM
Method in brief: as §2

CASKI = assay: as above; conditions: Gynecologic cancer cell panel viability, ATPlite luminescence, 48 h; series mostly up to 57.5 µM
Method in brief: as §2

Es-2 = assay: as above; conditions: Gynecologic cancer cell panel viability, ATPlite luminescence, 48 h; series mostly up to 57.5 µM
Method in brief: as §2

HeLa = assay: as above; conditions: Gynecologic cancer cell panel viability, ATPlite luminescence, 48 h; series mostly up to 57.5 µM
Method in brief: as §2

Hek293T [2] = assay: as above; conditions: Gynecologic cancer cell panel viability, ATPlite luminescence, 48 h, control line for the selectivity index; series mostly up to 57.5 µM
Method in brief: as §2

JEG-3 = assay: as above; conditions: Gynecologic cancer cell panel viability, ATPlite luminescence, 48 h; series mostly up to 57.5 µM
Method in brief: as §2

OV90 = assay: as above; conditions: Gynecologic cancer cell panel viability, ATPlite luminescence, 48 h; series mostly up to 57.5 µM
Method in brief: as §2

PA-1 = assay: as above; conditions: Gynecologic cancer cell panel viability, ATPlite luminescence, 48 h; series mostly up to 57.5 µM
Method in brief: as §2

SKOV3 = assay: as above; conditions: Gynecologic cancer cell panel viability, ATPlite luminescence, 48 h; series mostly up to 57.5 µM
Method in brief: as §2

Tov-21-G = assay: as above; conditions: Gynecologic cancer cell panel viability, ATPlite luminescence, 48 h; series mostly up to 57.5 µM
Method in brief: as §2

NIH3T3 = assay: qHTS assay to identify novel small-molecules to repurpose for Merkel cell carcinoma treatment (AID 1296009); conditions: MCC and control cell lines, CellTiter-Glo viability, 72 h; at 44.8 µM (top of the series) unless noted; further: nearly all actives have a fitted effect of over 60% in size; further: potency means the concentration at half of the fitted maximal effect
Method in brief: as §1

| SMILES | outcome (HACAT) | outcome (HEK293T [1]) | Potency (MCC-13) | Potency (MCC-26) | Potency (MKL-1) | Potency (MKL-2) | Potency (UISO) | Potency (WaGa) | Potency (C33A) | Potency (CAOV3) | Potency (CASKI) | Potency (Es-2) | Potency (HeLa) | Potency (Hek293T [2]) | Potency (JEG-3) | Potency (OV90) | Potency (PA-1) | Potency (SKOV3) | Potency (Tov-21-G) | outcome (NIH3T3) |
| --- | --- | --- | --- | --- | --- | --- | --- | --- | --- | --- | --- | --- | --- | --- | --- | --- | --- | --- | --- | --- |
| O=C1CC(c2ccc(Cl)cc2)CC(=O)N1 | inactive | inactive | inactive | inactive | inactive | inactive | inactive | inactive | inactive | inactive | inactive | inactive | inactive | inactive | inactive | inactive | inactive | inactive | inactive |  |
| COc1cc(OC)nc(O[C@H](C(=O)O)C(OC)(c2ccccc2)c2ccccc2)n1 | inactive | inactive | inactive | inactive | inactive | inactive | inactive | inactive | inactive | inactive | inactive | inactive | inactive | inactive | inactive | inactive | inactive | inactive | inactive | inactive |
| CN(C)CCN1CCN(c2cccc(Cl)c2)C1=O | inactive | inactive | inactive | inactive | inactive | inactive | inactive | inactive | inactive | inactive | inactive | inactive | inactive | inactive | inactive | inactive | inactive | inactive | inactive | inactive |
| COC(=O)CCCCC(CCSS/C(CCO)=C(\C)N(C=O)Cc1cnc(C)nc1N)SC(C)=O (stereo not drawn) | inactive | inactive | inactive | inactive | inactive | inactive | inactive | inactive | inactive | inactive | inactive | inactive | inactive | inactive | inactive | inactive | inactive | inactive | inactive | inactive |
| CCCCCC[C@@H](CCC)C(=O)O | inactive | inactive | inactive | inactive | inactive | inactive | inactive | inactive | inactive |  | inactive | inactive | inactive | inactive | inactive | inactive | inactive | inactive | inactive | inactive |
| CN1CCCN=C1/C=C/c1cccs1 | inactive | inactive | inactive | inactive | inactive | inactive | inactive | inactive | inactive | inactive | inactive | inactive | inactive | inactive | inactive | inactive | inactive | inactive | inactive |  |
| C[C@H]1C[C@@H]2[C@H]([C@@H](O)C[C@@]3(C)[C@H]2CC[C@]3(O)C(=O)CO)[C@@]2(C)C=CC(=O)C=C12 | inactive | inactive | inactive | inactive | inactive | inactive | inactive | inactive | inactive | inactive | inactive | inactive | inactive | inactive | inactive | inactive | inactive | inactive | inactive |  |
| CO[C@@]1(NC(=O)CSC[C@@H](N)C(=O)O)C(=O)N2C(C(=O)O)=C(CSc3nnnn3C)CS[C@@H]21 | inactive | inactive | inactive | inactive | inactive | inactive | inactive | inactive | inactive | inactive | inactive | inactive | inactive | inactive | inactive | inactive | inactive | inactive | inactive |  |
| CN1N=C(C(N)=O)CCC1=O | inactive | inactive | inactive | inactive | inactive | inactive | inactive | inactive | inactive | inactive | inactive | inactive | inactive | inactive | inactive | inactive |  |  | inactive | inactive |
| COc1ccc(/C(C)=C/C(=O)O)c(OC)c1 | inactive | inactive | inactive | inactive | inactive | inactive | inactive | inactive | inactive | inactive | inactive | inactive | inactive | inactive | inactive | inactive | inactive | inactive | inactive | inactive |
| CCCCC(O)/C=C(C)/C=C/C=C/C(=O)N1CCCC1=O (stereo not drawn) | inactive |  | inactive | inactive | inactive | inactive | inactive | inactive | inactive | inactive | inactive | inactive | inactive | inactive | inactive | inactive | inactive |  | inactive | inactive |
| COc1cc2c(cc1OC)C(=O)CC2 | inactive |  | inactive | inactive | inactive | inactive | inactive | inactive | inactive | inactive | inactive | inactive | inactive | inactive | inactive | inactive | inactive | inactive | inactive | inactive |
| CC(C)=CCC/C(C)=C/CC/C(C)=C/CCC(=O)OC/C=C(\C)CCC=C(C)C | inactive |  | inactive | inactive | inactive | inactive | inactive | inactive | inactive | inactive | inactive | inactive | inactive | inactive | inactive | inactive | inactive | inactive | inactive | inactive |
| Cc1coc2ccccc2c1=O | inactive |  | inactive | inactive | inactive | inactive | inactive | inactive | inactive | inactive | inactive | inactive | inactive | inactive | inactive | inactive | inactive | inactive | inactive | inactive |
| NS(=O)(=O)c1cc(C(=O)NN2C[C@H]3[C@H]4CCC(C4)[C@H]3C2)ccc1Cl | inactive |  | inactive | inactive | inactive | inactive | inactive | inactive | inactive | inactive | inactive | inactive | inactive | inactive | inactive | inactive | inactive | inactive | inactive | inactive |
| CCCc1ncc(C(=O)O)s1 | inactive |  | inactive | inactive | inactive | inactive | inactive | inactive | inactive | inactive | inactive | inactive | inactive | inactive | inactive | inactive | inactive | inactive | inactive | inactive |
| COCCc1ccccn1 | inactive |  | inactive | inactive | inactive | inactive | inactive | inactive | inactive | inactive | inactive | inactive | inactive | inactive | inactive | inactive | inactive | inactive | inactive | inactive |
| COc1ccccc1N1CCN(CCN2C(=O)CC3(CCCC3)CC2=O)CC1 | inactive | inactive |  |  |  |  |  |  | inactive | inactive | inactive | inactive | inactive | inactive | inactive | inactive | inactive | inactive | inactive | inactive |
| COC(=O)c1cc(S(N)(=O)=O)ccc1OC | inactive |  | inactive | inactive | inactive | inactive | inactive | inactive | inactive | inactive | inactive | inactive | inactive | inactive | inactive | inactive | inactive | inactive | inactive | inactive |
| CN1CCC(=C2c3ccccc3CCc3cccnc32)CC1 | inactive |  | inactive | inactive | inactive | inactive | inactive | inactive | inactive | inactive | inactive | inactive | inactive | inactive | inactive | inactive | inactive | inactive |  | inactive |
| O=C(O)c1cn(C2CC2)c2cc(Cl)c(F)cc2c1=O | inactive |  | inactive | inactive | inactive | inactive | inactive | inactive | inactive | inactive | inactive | inactive | inactive | inactive | inactive | inactive | inactive | inactive | inactive | inactive |
| O=C(CCCl)NCc1ccccc1 | inactive |  | inactive | inactive | inactive | inactive | inactive | inactive | inactive | inactive | inactive | inactive | inactive | inactive | inactive | inactive | inactive | inactive | inactive | inactive |
| COC(=O)c1cc(Cl)c(NC(C)=O)cc1OC | inactive |  | inactive | inactive | inactive | inactive | inactive | inactive | inactive | inactive | inactive | inactive | inactive | inactive | inactive | inactive | inactive | inactive | inactive | inactive |
| COc1ccc2nc(SCc3ncc(C)c(OC)c3C)[nH]c2c1 | inactive |  | inactive | inactive | inactive | inactive | inactive | inactive | inactive | inactive | inactive | inactive | inactive | inactive | inactive | inactive | inactive | inactive | inactive | inactive |
| N#CC1(c2ccc(F)cc2)CCC(=O)CC1 | inactive |  | inactive | inactive | inactive | inactive | inactive | inactive | inactive | inactive | inactive | inactive | inactive | inactive | inactive | inactive | inactive | inactive | inactive | inactive |
| CCn1ccc(NS(=O)(=O)c2ccc(N)cc2)nc1=O | inactive |  | inactive | inactive | inactive | inactive | inactive | inactive | inactive | inactive | inactive | inactive | inactive | inactive | inactive | inactive | inactive | inactive | inactive | inactive |
| O=C(CCCCCCCCC#CI)Oc1ccccc1 | inactive | inactive | inactive |  | 13.3 µM (active) | 9.44 µM (active) | inactive | 11.9 µM (active) | inactive | inactive | inactive | inactive | inactive | inactive | inactive | inactive | inactive | inactive | inactive |  |
| Cc1oc(-c2ccccc2)nc1CCC(=O)c1ccc(CC2SC(=O)NC2=O)cc1 (stereo not drawn) | inactive | inactive | inactive | inactive | inactive | inactive | inactive |  | inactive | inactive | inactive | inactive | inactive | inactive | inactive | inactive | inactive | inactive | inactive |  |
| CN1C(=O)CC(C)(c2ccccc2)C1=O (stereo not drawn) | inactive |  | inactive | inactive | inactive | inactive | inactive | inactive | inactive | inactive | inactive | inactive | inactive | inactive | inactive | inactive | inactive | inactive | inactive | inactive |
| CCCCCOc1ccc(C2SC(=O)NC2=O)cc1OCC (stereo not drawn) | inactive |  | inactive | inactive | inactive | inactive | inactive | inactive | inactive | inactive | inactive | inactive | inactive | inactive | inactive | inactive | inactive |  | inactive | inactive |
